Only some compounds are listed: those with a hit (about 3.2% of all), similar ones and a draw of the others.
CRE-bla_Fsk: modulators of forskolin-stimulated CRE signaling in CHO cells; CHO CRE-bla reporter (cAMP response element driving beta-lactamase), forskolin EC10, beta-lactamase ratio; AID 662; 2.5% of 71,000 active; Potency, µM (series often up to 38.2 µM), without a hit: top-dose activity change, negative = inhibition, hits mostly activators; active = well fitted activation curve with a large enough effect in the signal ratio, with a control signal flat, not every such curve was filed as active; inconclusive = small, poorly fitted or top-dose-only effect, or effect the other way, or a change in a side signal; the % refers to the signal ratio; note: potency is the fitted concentration of half-maximal effect; % of control where 0% means no effect
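Modulation of forskolin-driven signalling is measured in CHO cells carrying a CRE-controlled beta-lactamase reporter. Cells are stimulated with EC10 NKH 477 in the presence of titrated compound for 3 h at 37 °C, then loaded with CCF4 for 2 h at room temperature.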
ERK_AVP_inh: blocks ERK signaling stimulated by vasopressin. HEK293-V1b, vasopressin-stimulated pERK AlphaScreen. Potency, µM (top dose mostly 57.5 µM), without a hit: at the top dose activity, negative = inhibition, actives largely listed as inhibitors. 0.99% of 72,000 active; note: potency is the fitted concentration of half-maximal effect; % is set by controls: 0 for no effect and ±100 for the full control effect; nearly all actives have a fitted effect of over 55% in size
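HEK293 cells stably expressing V1b receptor, seeded overnight in 1% FBS, were treated with compounds for 30 min at 37C, then stimulated 5 min with 25 nM vasopressin; phospho-ERK read by AlphaScreen SureFire after lysis.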
ALOX15B_inhib: inhibitors of human 15-lipoxygenase 2 (ALOX15B) | O15296 | purified 15hLO-2, xylenol orange hydroperoxide absorbance | Potency, µM (series often up to 57.1 µM), for the others: at the top dose activity change, negative = inhibition, usual class: inhibitors | 0.56% of 110,000 active | AID 881; note: potency is the fitted concentration of half-maximal effect; % is set by controls: 0 for no effect and ±100 for the full control effect; nearly all actives have a fitted effect of over 60% in size
Target sequence (O15296 whole entry, looked up): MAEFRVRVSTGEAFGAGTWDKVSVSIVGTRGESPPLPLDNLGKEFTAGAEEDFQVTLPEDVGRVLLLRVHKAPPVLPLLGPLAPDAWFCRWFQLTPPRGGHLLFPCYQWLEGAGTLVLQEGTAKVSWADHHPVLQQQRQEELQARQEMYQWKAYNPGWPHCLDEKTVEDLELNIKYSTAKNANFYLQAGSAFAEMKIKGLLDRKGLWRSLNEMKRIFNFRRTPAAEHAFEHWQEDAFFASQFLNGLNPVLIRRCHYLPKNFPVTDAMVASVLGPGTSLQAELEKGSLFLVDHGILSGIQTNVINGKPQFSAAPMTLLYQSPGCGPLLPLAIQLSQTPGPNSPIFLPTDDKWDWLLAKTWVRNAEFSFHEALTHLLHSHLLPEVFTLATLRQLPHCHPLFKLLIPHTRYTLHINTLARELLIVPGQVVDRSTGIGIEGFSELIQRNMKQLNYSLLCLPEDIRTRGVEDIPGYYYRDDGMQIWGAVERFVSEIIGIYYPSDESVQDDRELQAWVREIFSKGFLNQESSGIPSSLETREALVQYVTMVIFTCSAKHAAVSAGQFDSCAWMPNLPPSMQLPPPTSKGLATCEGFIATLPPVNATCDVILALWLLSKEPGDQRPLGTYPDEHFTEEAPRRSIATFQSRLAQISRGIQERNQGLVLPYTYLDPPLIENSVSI
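Purified human 15hLO-2 (50 nM final) preincubated with compounds 15 min at room temperature in 25 mM Hepes pH 7.5, 0.01% Triton X-100, then 45 uM arachidonic acid added for 90 min; hydroperoxide detected via ferrous/xylenol orange, 573/405 nm absorbance ratio.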
ALOX15_inhib: blocks human 15-lipoxygenase activity | P16050 | purified 15hLO-1, xylenol orange hydroperoxide absorbance | Potency, µM (highest dose often 57.1 µM), inactives show at the top dose activity change, negative = inhibition, actives largely listed as inhibitors | 1.4% of 74,000 active | AID 887; note: potency is the fitted concentration of half-maximal effect; % is set by controls: 0 for no effect and ±100 for the full control effect; nearly all actives have a fitted effect of over 55% in size
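Readout: Fe(III)-xylenol orange absorbance, 573-to-405 nm ratio as reaction progress. Enzyme 40 nM purified human 15hLO-1, substrate 50 uM arachidonic acid, 6 min RT after 15 min compound preincubation; Hepes pH 7.5 buffer with Triton X-100.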
CHO_tox_24h: reduces CRE-bla CHO cell viability after 24 hours. shares compounds with CRE-bla_Fsk. CRE-bla CHO viability, ATP luminescence, 24 h. activity, negative = viability loss, % at 46.1 µM. 120 tested, under 10 active. AID 905
CHO_tox_40h: CHO cell toxicity at 40 h by ATP luminescence. shares compounds with CRE-bla_Fsk. CRE-bla CHO viability, ATP luminescence, 40 h. Potency, µM, without a hit: max response, actives largely listed as inhibitors. 120 tested, under 10 active
CRE-luc_potent: boosts CRE luciferase signal in HEK293 cells | shares compounds with CRE-bla_Fsk | HEK293 CRE-luc2P, NKH477 EC10 potentiation, luminescence, 4 h | Potency, µM (titrated, usually from 38.3 µM), for inactives: at the top dose activity, positive = activation, actives largely listed as activators | 80% of 120 active
* marks the source's active call; other numbers are inactive results; ? = inconclusive; nt = not tested or not shown; [ ] = dose if it differs, or a comment. Unless noted, calls come from the whole dose curve; as a rule, active = well fitted curve in the direction sought with a large enough effect; inconclusive = small, poorly fitted or top-dose-only effect, or another doubt; inactive = no such curve, though single readings can be large; an effect the other way counts as inactive or inconclusive.

SMILES CRE-bla_Fsk ERK_AVP_inh ALOX15B_inhib ALOX15_inhib CHO_tox_24h CHO_tox_40h CRE-luc_potent
COc1ncc2nc(CCc3ccccc3)c(=O)n(C)c2n1 6% 2% 11% 1% nt nt nt
Cn1nc(-c2ccc(N3CCOCC3)c(NS(=O)(=O)c3ccccc3)c2)c2ccccc2c1=O 2µM* -17% -21% -7% ? ? ?
Cc1cc(C)n(-c2nc(Nc3ccccc3)nc(-n3nc(C)cc3C)n2)n1 12% 2% 61% 51% -2 -7% ?
Cc1cc(-c2nnc3n2N=C(c2ccc(-c4ccccc4)cc2)CS3)n[nH]1 ? -8% -15% -12% -30 ? 1.6µM*
CCN(C(=O)c1cn(C)c(=O)c2cc(OC)c(OC)cc12)c1cc(OC)ccc1OC 29% 18% 2% 2% 1 -8% 13µM*
CCc1nc(SCC(=O)N2CCc3ccccc32)c2oc3ccccc3c2n1 2% -7% nt 11% 9 -4% 14µM*
C=CCn1c(SCC(=O)Nc2sccc2C(N)=O)nc2sc(C)c(C)c2c1=O 2µM* 10% -7% -24% ? ? 4µM*
CCOC(=O)c1cc2c(C(F)(F)F)cc(-c3cccnc3)nc2o1 ? -4% -4% 7% nt nt nt
CCn1cc(C(=O)Nc2ccc3c(c2)OCCO3)c2cc(OC)c(OC)cc2c1=O 1.3µM* nt 5% 5% -8 -18% 0.71µM*
CCN[C@@H]1C[C@H](C)S(=O)(=O)c2sc(S(N)(=O)=O)cc21 -1%[17.1_µM] -10%[25.7_µM] 9%[25.6_µM] 9%[25.6_µM] nt nt nt
CC(=O)N1CCC[C@@]2(CCN(Cc3ccc(C#N)cc3)C2)C1 -3% -2% -2% -10% nt nt nt
Cc1csc2nc(CSc3nncn3-c3ccccc3)c(Br)n12 ? -16% 10% -2% nt nt nt
Fc1ccc(C2=Nn3c(Cc4ccccc4)nnc3SC2)cc1 16% -17% 0% 1% -5 -10% 13µM*
O=C(c1cc(S(=O)(=O)N2CCOCC2)ccc1F)N1CCCc2ccccc21 -8% -3% -1%[2.29_µM] 11% 2 -2% 18%
CCN(CC)c1nc2ccccc2n2cnnc12 13µM* -6% 2% ? -11 ? 13µM*
COc1ccc([N+](=O)[O-])c2c1CCN2C(=O)CC[C@H](N)C(=O)O 7% 10% 11% 2%[25.6_µM] nt nt nt
CN(C)c1cc(-c2cccc(NS(C)(=O)=O)c2)ncn1 ? ? 0% ? nt nt nt
Cn1c(C(=O)NCCCN2CCCC2=O)cc2c(=O)n(C)c3ccccc3c21 4µM* ? -2% 4% -8 -21% 13µM*
Cc1ccc(-n2ncc3c(=O)[nH]c(SCC(=O)N4CCOCC4)nc32)cc1 19% 10% 0% 8% 4 2% ?
CC(=O)OC[C@@H]1O[C@H](CCO/N=C(\C)CCC(=O)OC[C@@H]2O[C@H](C#Cc3ccccc3)C=C[C@@H]2Oc2ccc(C)cc2)C=C[C@@H]1OC(C)=O nt 4%[11.5_µM] nt 1%[11.4_µM] nt nt nt
Cc1csc(NC(=O)CSc2nc3ccccc3s2)n1 nt nt -3% nt nt nt nt
Oc1ccc2cc(SSc3ccc4cc(O)ccc4c3)ccc2c1 ? 26% -18% ? nt nt nt
Cc1cc(Nc2ccc3ccccc3c2)n2ncnc2n1 nt nt 11% nt -17 -26% -24%

Assay outcomes from PubChem BioAssay.
